Assay results reported in the antibiotic and cytotoxicity screens of Wong et al. (2023).
Hit rate of the full screen: of about 39,000 compounds, about 3,300 (8.5%) were called active. The sample as a whole holds a higher share of actives than the screen did.

Test system: HepG2
Test: cytotoxicity call (relative viability < 0.9)
Conditions: 10 µM

| Structure (SMILES) | cytotoxicity call |
| --- | --- |
| O=C1C[C@]2(c3ccc([N+](=O)[O-])cc3)C(=O)N(CC(F)(F)F)c3cc(CO)ccc3[C@H]2N1CC12CC3CC(CC(C3)C1)C2 | inactive |
| CC(C)NC(=O)Nc1ccc2c(c1)C(=O)N([C@H](C)CO)C[C@H](C)[C@@H](CN(C)Cc1ccccc1)OCCCC[C@@H](C)O2 | inactive |
| C[C@@H]1CN([C@@H](C)CO)C(=O)Cc2cc(NC(=O)Nc3ccc4c(c3)OCO4)ccc2O[C@H]1CN(C)Cc1ccc(C(F)(F)F)cc1 | inactive |
| Cc1ccc(S(=O)(=O)Nc2ccc3c(c2)C(=O)N([C@H](C)CO)C[C@H](C)[C@@H](CN(C)S(C)(=O)=O)OCCCC[C@@H](C)O3)cc1 | inactive |
| C[C@H](CO)N1C[C@H](C)[C@H](CN(C)Cc2ccc(C(F)(F)F)cc2)Oc2ccc(NC(=O)Nc3ccc(F)cc3)cc2CC1=O | active |
| O=C1N[C@H](Cc2c[nH]c3ccccc23)COC(=O)[C@@H](Cc2ccc(F)cc2)CC=CC[C@@H]1CC(=O)N(CCO)Cc1ccccc1 | inactive |
| C[C@@H]1CN([C@H](C)CO)C(=O)c2cccc(NC(=O)CCCCCC(=O)Nc3ccccc3N)c2O[C@H]1CN(C)Cc1ccc(Oc2ccccc2)cc1 | inactive |
| O=C(C[C@H]1CC[C@H](NC(=O)CN2CCOCC2)[C@@H](CO)O1)NCCc1ccncc1 | inactive |
| COc1ccc([Si](C)(C)[C@H]2[C@H](CC(=O)N(CCO)Cc3ccccc3)O[C@@]3(C(=O)N(Cc4ccc(N5CCOC5=O)cc4)c4ccccc43)[C@@H]2C)cc1 | inactive |
| C[C@@H]1CN([C@H](C)CO)C(=O)c2cc(NS(C)(=O)=O)ccc2O[C@H]1CN(C)C(=O)Nc1ccc2c(c1)OCO2 | inactive |
| CC(C)OC(=O)c1cn(Cc2c(F)cccc2F)c2sc(-c3ccc(NC(=O)C(C)C)cc3)c(CN(C)Cc3ccccc3)c2c1=O | active |
| Cn1cnc(S(=O)(=O)N2C[C@@H](O)COC[C@H]3O[C@H](CC(=O)NC4Cc5ccccc5C4)CC[C@@H]32)c1 | inactive |
| CCCN(C)C[C@@H]1Oc2cc(C#Cc3ccccc3OC)ccc2S(=O)(=O)N([C@@H](C)CO)C[C@@H]1C | inactive |
| C[C@@H]1CCCCO[C@@H](CN(C)Cc2ccc3c(c2)OCO3)[C@@H](C)CN([C@H](C)CO)C(=O)c2cc(NC(=O)Nc3cccc4ccccc34)ccc2O1 | inactive |
| COc1ccccc1C#Cc1ccc2c(c1)O[C@@H](CN(C)Cc1cccnc1)[C@H](C)CN([C@H](C)CO)S2(=O)=O | active |
| C[C@H](CO)N1C[C@H](C)[C@@H](CN(C)Cc2ccc(Oc3ccccc3)cc2)Oc2c(NS(=O)(=O)c3ccc(F)cc3)cccc2C1=O | inactive |
| CC(C)CC#Cc1ccc2c(c1)O[C@H](CN(C)C(=O)c1ccncc1)[C@H](C)CN([C@H](C)CO)S2(=O)=O | inactive |
| COCc1nc(C)c(CN)s1 | inactive |
| C[C@@H]1CCCCO[C@@H](CN(C)CC2CC2)[C@@H](C)CN([C@H](C)CO)C(=O)c2cc(NC(=O)Nc3ccc(F)cc3)ccc2O1 | inactive |
| COc1ccc(NC(=O)Nc2ccc3c(c2)CC(=O)N([C@@H](C)CO)C[C@H](C)[C@H](CN(C)Cc2ccc(-c4ccccc4)cc2)O3)cc1 | active |
| Cc1noc(C)c1NC(=O)Nc1cccc2c1O[C@H](CN(C)S(=O)(=O)c1cn(C)cn1)[C@@H](C)CN([C@H](C)CO)C2=O | inactive |
| COc1ccc(NC(=O)N(C)C[C@H]2OCCCC[C@H](C)Oc3ccc(NC(=O)NC4CCCCC4)cc3C(=O)N([C@H](C)CO)C[C@@H]2C)cc1 | inactive |

| Structure (SMILES) | cytotoxicity call |
| --- | --- |
| Cc1csc(-c2nnc(Nc3ccc(Oc4ncccc4-c4ccnc(N)n4)cc3)c3ccccc23)c1 | active |
| Cc1ccc(S(=O)(=O)N(C)C[C@@H]2Oc3c(NC(=O)Nc4cccc5ccccc45)cccc3C(=O)N([C@@H](C)CO)C[C@H]2C)cc1 | inactive |
| CO[C@H]1CCCNC1 | inactive |
| FC(F)(F)c1ccc(CSc2c[nH]c3ccccc23)cc1 | inactive |
| C[C@@H]1CN([C@H](C)CO)C(=O)c2cc(C#Cc3ccc(F)cc3)cnc2O[C@@H]1CN(C)CC1CCOCC1 | inactive |
| COc1ccc(CN(C)C[C@@H]2OCCCC[C@@H](C)Oc3ccc(NC(=O)Nc4ccccc4)cc3C(=O)N([C@@H](C)CO)C[C@@H]2C)cc1 | inactive |
| O=C(C[C@@H]1C=C[C@H](NC(=O)c2cccc(F)c2)[C@H](CO)O1)NCCN1CCCC1 | inactive |
| C[C@H]1CN([C@@H](C)CO)C(=O)Cc2cc(NS(=O)(=O)c3ccc(Cl)cc3)ccc2O[C@H]1CN(C)C(=O)Nc1cccc2ccccc12 | inactive |
| COc1ccccc1CNC(=O)C[C@@H]1C[C@H]2c3cc(NC(=O)C4CCOCC4)ccc3O[C@H]2[C@H](CO)O1 | inactive |
| O=S(=O)([O-])c1cc(I)c(O)c2ncccc12.[Na+] | active |
| N=C(N=C(N)N)NCCc1ccccc1 | active |
| COC(=O)c1c[nH]c(=S)n1C | inactive |
| COc1ccc(S(=O)(=O)N[C@@H](CNc2nc(C)nc(N3CCC(c4ccc5c(n4)NCCC5)CC3)c2C)C(=O)O)cc1 | active |
| Cc1noc(C)c1S(=O)(=O)Nc1ccc2c(c1)CC(=O)N([C@H](C)CO)C[C@@H](C)[C@H](CN(C)C(=O)Nc1ccccc1)O2 | inactive |
| C=CC1CN2CCC1CC2C(O)c1ccnc2ccc(OC)cc12 (stereo not drawn) | inactive |
| CC(=O)Nc1ccc(CC(=O)O)cc1 | inactive |
| CCNC(=O)C[C@H]1CC[C@H]2[C@@H](COC[C@@H](O)CN2C(=O)Nc2c(C)noc2C)O1 | inactive |
| COc1ccc([C@@H](NC(=O)C2CCN(CCOc3ccc(Cl)cc3Cl)CC2)c2ccccn2)cc1 | inactive |
| CS(=O)(=O)Nc1ccc2c(c1)[C@H]1C[C@@H](CC(=O)NCc3ccc(-c4ccccc4)cc3)O[C@@H](CO)[C@H]1O2 | inactive |
| C[C@H]1CN([C@@H](C)CO)C(=O)c2cccc(NC(=O)CCCCCC(=O)Nc3ccccc3N)c2O[C@@H]1CN(C)C(=O)Nc1ccc(F)cc1 | inactive |
| Cc1noc(C)c1NC(=O)Nc1ccc2c(c1)C(=O)N([C@H](C)CO)C[C@@H](C)[C@H](CN(C)S(=O)(=O)c1ccc(F)cc1)OCCCC[C@@H](C)O2 | inactive |
| Cc1noc(C)c1NC(=O)Nc1ccc2c(c1)CC(=O)N([C@H](C)CO)C[C@@H](C)[C@H](CN(C)Cc1ccc(Cl)c(Cl)c1)O2 | inactive |

| Structure (SMILES) | cytotoxicity call |
| --- | --- |
| C[C@H]1CN([C@@H](C)CO)S(=O)(=O)c2ccc(-c3cccc(C#N)c3)cc2O[C@H]1CN(C)C(=O)c1ccncc1 | inactive |
| C[C@@H]1CN([C@@H](C)CO)C(=O)Cc2cc(NC(=O)Nc3ccc(C(F)(F)F)cc3)ccc2O[C@H]1CN(C)Cc1ccc(Cl)c(Cl)c1 | active |
| O=C1CCC(c2ccc(O)cc2)CC1 | inactive |
| O=C(Nc1ccc(C(F)(F)F)cc1)Nc1cccc(Cl)c1 | active |
| O=C(C[C@@H]1C=C[C@H](NC(=O)c2ccc(F)cc2)[C@H](CO)O1)NCc1ccncn1 | inactive |
| CC(C)NC(=O)N(C)C[C@H]1OCCCC[C@@H](C)Oc2ccc(NC(=O)Nc3ccc(C(F)(F)F)cc3)cc2C(=O)N([C@@H](C)CO)C[C@H]1C | inactive |
| CC(C)NC(=O)Nc1cccc2c1O[C@@H](CN(C)Cc1ccc(Oc3ccccc3)cc1)[C@H](C)CN([C@H](C)CO)C2=O | inactive |
| COCC(=O)Nc1ccc2c(c1)OC[C@@H](C)N(C(=O)Cc1ccccn1)C[C@H](C)[C@@H](OC)CN(C)C2=O | inactive |
| COc1ccc(C(=O)Nc2ccc(CN3C(=O)[C@]4(O[C@H](CC(=O)N(CCO)Cc5ccccc5)[C@@H]([Si](C)(C)c5ccc(OC)cc5)[C@@H]4C)c4ccccc43)cc2)cc1 | inactive |
| COc1ccc(-c2cnc3c(c2)C(=O)N([C@H](C)CO)C[C@H](C)[C@@H](CN(C)C(=O)Cc2ccncc2)O3)cc1 | inactive |
| NCc1ccc(C(=O)N2CCCCC2)cc1 | inactive |
| COc1ccc(NC(=O)Nc2ccc3c(c2)C(=O)N([C@H](C)CO)C[C@@H](C)[C@H](CN(C)C(=O)NC2CCCCC2)OCCCC[C@@H](C)O3)cc1 | inactive |
| CCn1cc(-c2ccc3ccccc3n2)c(=S)c2ccccc21 | active |
| C[C@@H]1CCCCO[C@@H](CN(C)C(=O)NC2CCCCC2)[C@H](C)CN([C@H](C)CO)C(=O)c2cc(NS(=O)(=O)c3ccc(Cl)cc3)ccc2O1 | inactive |
| COc1cccc(S(=O)(=O)N(C)C[C@H]2Oc3ncc(C#CCC(C)C)cc3C(=O)N([C@H](C)CO)C[C@@H]2C)c1 | active |
| Cc1ccc(S(=O)(=O)Nc2cccc3c2O[C@H](CN(C)S(=O)(=O)c2cn(C)cn2)[C@@H](C)CN([C@@H](C)CO)C3=O)cc1 | inactive |
| Cc1ccc(S(=O)(=O)Nc2ccc3c(c2)C(=O)N([C@@H](C)CO)C[C@@H](C)[C@@H](CN(C)C(=O)Nc2ccccc2)OCCCC[C@@H](C)O3)cc1 | inactive |
| CCCC(=O)Nc1ccc(OCC(O)CNC(C)C)c(C(C)=O)c1.Cl (stereo not drawn) | inactive |
| C[C@@H]1CN([C@H](C)CO)C(=O)c2ccccc2-c2ccccc2CO[C@@H]1CN(C)S(=O)(=O)c1ccc(C(F)(F)F)cc1 | inactive |
| COc1ccc2c(c1)c(CC(=O)OCC(=O)O)c(C)n2C(=O)c1ccc(Cl)cc1 | inactive |
| COc1ccccc1CN1C(=O)c2ccccc2[C@@]2(Cc3ccccc3N(C(C)C)C2=O)[C@@H]1c1ccc(CO)cc1 | inactive |
